# Source: PubChem (University of Kansas High Throughput Screening Laboratory)
# This is a sample that favours compounds with a hit; in the whole collection about 3.5% have one here.
# Pf apPOL inh: Pf-apPOL DNA polymerase inhibition. Recombinant Pf-apPOL, molecular beacon fluorescence, 1.5 h. inhibition, % at 10 µM. 210,000 tested, 0.25% active
# mHTT CaM bind: inhibitors of human mutant huntingtin-calmodulin interaction; P42858; 190,000 tested, 3.6% active; AlphaScreen His-mHTT/GST-CaM binding, luminescence; inhibition, % at 15 µM;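 also: 0% = both proteins with DMSO and 100% = one protein alone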
# * hit, by the source's call; . = no result given; ! = not confirmed by another sample. Rule as the data show it: active = inhibition above about 50%; inactive = the rest.
SMILES,Pf apPOL inh,mHTT CaM bind
Cc1nnc(N2C(=O)C(O)=C(C(=O)c3ccco3)C2c2ccc(Cl)cc2)s1 (stereo unspecified),-2,78*
CCCN1C(=O)Cc2cc(C(=O)N3CCOCC3)ccc21,1,-2
CCCCC[C@@H](C)N1C[C@@H](COCc2ccccc2)Oc2cc(N3CC[C@@H](N(C)C)C3)ccc2S1(=O)=O,-7,100*
Cc1cc(C)c(S(=O)(=O)N2CCCC(C)(C(=O)NCc3ccccc3)C2)c(C)c1 (stereo unspecified),-1,59*
C=CCSc1nnc2c(n1)OC(c1cccc(OC)c1)Nc1ccccc1-2 (stereo unspecified),-4,10
COc1ccc(CCNC(=O)Cc2cn(C)c3ccccc23)cc1OC,-8,-1
CCOc1c(C)cc(-c2ncccc2O)cc1C,0,-1
Cc1ccccc1C(=O)Nc1cccc(N=Cc2cc(Cl)cc([N+](=O)[O-])c2O)c1,2,49
CC(C)N1CCN(C(=O)c2cc3cn(C(C)C)cc3s2)CC1,-5,22
Cc1ccccc1N=c1scc(-c2ccccc2)n1Cc1ccco1,0,73*
Cn1ccc2c(N(Cc3ccccc3)Cc3ccccc3)cc3c(c21)C1CCC3O1 (stereo unspecified),4,43
Cc1cc2c(N3CCC(C(=O)Nc4ccc(F)c(C)c4)CC3)nccc2s1,-1,0
O=C(CSc1nc2ncccc2[nH]1)Nc1ccc(OC(F)(F)Cl)cc1,-5,3
COc1cc2c(cc1OC)C(c1ccc(Cl)cc1)OC1=C2C(=O)c2ccccc21 (stereo unspecified),-1,68*!
N#C/C(=C\c1ccc(O)c(O)c1)c1nc(-c2ccc3c(c2)OCO3)cs1,6,98*
COc1ccc(C)cc1NC(=O)NCCC1CCN(C(=O)Nc2cccc(Cl)c2)CC1,-4,4
COc1ccc(OC(C)C(=O)NCCc2ccccc2)cc1 (stereo unspecified),6,-3
Cc1cccc(C2=NN(c3ccccc3)[C@@H](C(=O)N3CCOC3=O)[C@@H]2c2ccccc2)c1,-6,-32
NC(N)=NS(=O)(=O)c1ccc(N=Cc2cccs2)cc1,-6,2
CSc1nnc(COc2ccccc2)n1C,.,-7
CC(=O)Nc1ccc(Cl)c2c1C(=O)c1ccccc1C2=O,10,5
Cc1ccccc1Cn1c(=N)n(CC(O)c2ccc(Cl)c(Cl)c2)c2ccccc21 (stereo unspecified),0,100*
CC(=O)N1CCc2cc(S(=O)(=O)Nc3ccccc3F)ccc21,0,10
Cc1ccccc1-c1nc(C2CCN(S(=O)(=O)c3ccc(Cl)cc3C)CC2)no1,-5,-15
O=C(Nc1ccc(Cl)cc1)c1cc(S(=O)(=O)NC2CCCC2)ccc1F,49,-3
SMILES,Pf apPOL inh,mHTT CaM bind
COc1cccc(C2=NN(Cc3ccccc3)c3nc4c(c(=O)n(C)c(=O)n4C)n3C2)c1,-8,-3
COc1ccc(/C=C2/C(=O)N(c3cccc(Cl)c3)N=C2C)cc1[N+](=O)[O-],0,18
O=[N+]([O-])c1ccc(S(=O)(=O)N2CC3C4C=CC(C4)C3C2)cc1 (stereo unspecified),8,4
O=C1S/C(=C\c2ccccc2O)C(=O)N1CNc1ccc(I)cc1,-4,22
CCC(CO)NCC(O)Cn1c2c(c3cc(C)ccc31)CCCC2 (stereo unspecified),-8,54*
CCC(=O)N1CCc2c(C(=O)NC3CC3)cccc21,-4,-4
CCC(=O)N1CCc2cc(OC)c(OC)cc2C1COc1ccc(OC)cc1 (stereo unspecified),2,2
COc1ccc(C2=N/C(=C\c3ccc(N(C)C)cc3)C(=O)O2)c(Br)c1,-4,47
CN(C)c1ccc(CCNS(=O)(=O)c2ccc(Br)cc2)cc1,-5,23
O=C1CCCC2=C1C(c1ccccc1)C1C(=O)c3ccccc3C1=N2 (stereo unspecified),4,37
CN(C)C1=C(Nc2cccc(I)c2)C(=O)c2ccccc2C1=O,-4,92*
O=C1c2ccccc2C(=O)c2c1oc1c3c(ccc21)OCN(Cc1ccccn1)C3,-6,100*
CCOc1cccc2c1OC(c1ccc(OC)c(OC)c1)N1N=C(c3ccc(C)o3)CC21 (stereo unspecified),-16,63*
Cc1c(Cl)c(=O)[nH]c2ccccc12,-8,.
COc1ccccc1N1CCN(C(=O)c2ccc(CSc3ccccc3)cc2)CC1,-5,68*
CCCCC1CCC(C(=O)Nc2c3c(nn2-c2ccc(OC)cc2)CS(=O)(=O)C3)CC1 (stereo unspecified),1,58*
Cc1cccnc1N(C(=O)c1ccccc1F)C(=O)c1ccccc1F,0,5
CCCOc1ccccc1/C=C1\C(=O)Nc2ccc(Br)cc21,5,97*
CC(C)Cn1c(CC2CCN(S(=O)(=O)c3cccnc3)C2)nc2cccnc21 (stereo unspecified),0,5
COc1ccc(C2=NN(C(=O)CN(C)C(C)=O)C(c3ccc(Cl)cc3)C2)cc1 (stereo unspecified),-10,35
Cc1ccc(C(=O)N2CCCC(c3ccnc(Nc4ccccc4)n3)C2)s1 (stereo unspecified),-2,61*
O=C(NCc1ccc(F)cc1F)c1ccc(-c2cncnc2)nc1,4,-4
CC(C)(C)c1nc(CN2CCCCC2)cc(CN2CCCCC2)c1O,-8,2
Cc1ccc(CN2CCCn3nc(C(=O)NCCc4ccccc4)cc3C2=O)cc1,-4,-6
CCN(CC)C(=O)C1CCCN(Cc2ccc([N+](=O)[O-])o2)C1 (stereo unspecified),-28,2
SMILES,Pf apPOL inh,mHTT CaM bind
COc1ccccc1C(=O)NC1CCc2[nH]c3c(C)cc(Cl)cc3c2C1 (stereo unspecified),-3,92*
COc1ccc(NC(=O)Cc2csc(SCC(=O)c3ccccc3)n2)cc1Cl,0,14
COc1cc(/C=C2\C(=O)NN(c3ccc(C)cc3)C2=O)ccc1OCc1ccc(Cl)cc1,-2,5
CSc1nc2ccccc2n1CC(=O)NC(c1ccccc1)c1ccccc1,0,57*
CCn1c(C2CCN(C(=O)NCc3cccc(OC)c3)C2)nc2cccnc21 (stereo unspecified),-4,3
CCCCC(=O)NC(c1ccccc1)c1ccc2cccnc2c1O (stereo unspecified),-2,100*
Cc1ccc(CNC(=O)c2ccc(N3C(=O)NC4CC3(C)Oc3ccccc34)cc2)cc1 (stereo unspecified),-8,55*
N#CC1=C(N)Oc2n[nH]c(-c3ccccc3)c2C1c1cccc([N+](=O)[O-])c1 (stereo unspecified),-4,11
Cn1c(CN2CCN(C(=O)c3ccc([N+](=O)[O-])o3)CC2)nc2ccccc21,53*,-5
O=C(c1nn2c(c1Cl)NC(c1ccccc1)CC2C(F)(F)F)N1CCc2ccccc2C1 (stereo unspecified),-3,72*
COCCCN1C(=S)NC2c3cc([N+](=O)[O-])ccc3OC1(C)C2C (stereo unspecified),-4,0
N#C/C(=C\c1c(F)cccc1Cl)c1nn(CCO)c(N)c1C#N,9,-1
CCc1ccc(NC(=O)C(C)N(c2ccc(OC)cc2)S(C)(=O)=O)cc1 (stereo unspecified),-11,0
